# Reference: the supplement of paper PMC3334620
# The full ranking holds about 33,000 sequences; the median of “E-score (-0.5 to 0.5)” is about -0.054, and the highest 2% start at about 0.35. The sample holds the highest values, similar sequences and a random draw of the others, so the mix is not that of the screen.
# Target: T1, Stb5 (UniProt P38699)
# T1 sequence: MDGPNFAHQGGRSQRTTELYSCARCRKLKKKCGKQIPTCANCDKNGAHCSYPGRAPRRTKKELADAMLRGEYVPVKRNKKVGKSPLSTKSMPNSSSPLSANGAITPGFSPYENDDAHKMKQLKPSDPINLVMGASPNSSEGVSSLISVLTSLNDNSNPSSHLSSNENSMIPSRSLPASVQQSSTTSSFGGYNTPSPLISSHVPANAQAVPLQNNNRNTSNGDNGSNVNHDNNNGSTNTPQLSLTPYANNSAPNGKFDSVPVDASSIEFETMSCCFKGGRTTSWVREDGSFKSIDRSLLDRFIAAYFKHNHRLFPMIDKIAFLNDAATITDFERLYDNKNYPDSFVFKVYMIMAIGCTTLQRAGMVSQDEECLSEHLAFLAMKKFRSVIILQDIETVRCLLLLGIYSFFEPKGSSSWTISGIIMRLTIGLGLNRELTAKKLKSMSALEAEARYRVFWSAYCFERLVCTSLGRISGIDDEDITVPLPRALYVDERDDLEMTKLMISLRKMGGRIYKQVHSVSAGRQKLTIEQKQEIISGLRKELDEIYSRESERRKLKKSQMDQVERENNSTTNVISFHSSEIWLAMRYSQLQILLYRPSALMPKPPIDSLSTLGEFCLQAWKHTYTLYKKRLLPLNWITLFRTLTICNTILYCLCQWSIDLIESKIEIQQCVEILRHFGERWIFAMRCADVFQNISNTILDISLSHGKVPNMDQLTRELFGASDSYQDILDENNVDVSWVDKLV
# Assay: PBM E-score (8-mer binding enrichment) (E-score (-0.5 to 0.5)); higher = stronger / more preferred TF binding
# Settings: protein concentration: 200 nM; construct: GST-full length
# Description: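 Universal 'all 10-mer' protein binding microarrays (Agilent AMADID 015681) probed with GST-tagged S. cerevisiae TFs (full-length or DBD) made by in vitro transcription/translation (PURExpress), about 100-200 nM. Bound TF was detected with fluorescent anti-GST. Each ungapped 8-mer (which stands for itself and its reverse complement) is scored by the PBM enrichment score (E-score), a modified Wilcoxon-Mann-Whitney statistic from -0.5 to +0.5, computed with the Universal PBM Analysis Suite. Scale: above 0.35 generally sequence-specific binding.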
row,Sequence,PBM E-score
1,AGCGGATA,0.286
2,CAGTGCGC,-0.135
3,ATAGTCAC,-0.0899
4,AAACCGTG,-0.0899
5,AGACGGAC,0.331
6,AGGGCTCA,-0.23
7,AGCACTTA,-0.0929
8,GGGAGTGA,-0.0152
9,ACGCTCGC,-0.078
10,AGAAAGAC,-0.0525
11,CCAAGTAG,-0.293
12,GGACCTAA,0.365
13,AAGGCCTT,-0.163
14,AACCCCCG,0.401
15,ACTGCGGC,0.168
16,GGGGCCGA,0.158
17,ACCCCCCT,-0.245
18,CCCGCCCC,0.361
19,AACCTCCG,0.408
20,ATTCCGGA,0.115
21,CATACCGC,0.307
22,CCCACCGA,0.118
23,GCCTAGTA,-0.0419
24,TAGTCAGA,-0.116
25,GACACCTC,-0.0935

row,Sequence,PBM E-score
1,AAAACCCT,-0.074
2,CATCGGGG,0.313
3,ATTATCCG,0.359
4,AGCGGCGG,0.401
5,ATGACCGG,0.308
6,ATCACCGC,0.447
7,TACGGTGA,0.16
8,GCCGATGA,0.357
9,CTGACCAA,-0.176
10,ACCACCCA,-0.217
11,TCCGTGAA,0.171
12,ATCCGCCC,0.218
13,AAACCCCA,0.0234
14,AACCGGCG,0.313
15,ATTGTCCA,-0.191
16,ACTCCGCA,0.259
17,ATTTCACA,-0.157
18,CCAAGCAG,-0.122
19,CTCTTGTC,-0.198
20,ACGGTCAT,0.368
21,CCGGCGGC,0.327
22,AGGTCCAC,-0.0841
23,CCCATTGC,0.0345
24,GTTTCTAA,0.0616
25,CGCGGACA,0.315

row,Sequence,PBM E-score
1,ATAATCCG,0.103
2,CGGATATC,0.193
3,ACCGGGCA,0.276
4,GGGGTTAC,0.397
5,ATACCAAT,-0.00644
6,AACCTTCC,-0.135
7,CGACTAAC,0.00814
8,GCATGAGC,-0.0601
9,AGCCTGCC,-0.229
10,ACCGGCGA,0.281
11,AGGGGGAC,-0.248
12,ATTATCTA,-0.0957
13,ATCGGAGA,0.33
14,CCCCGGGC,0.265
15,CTTTTTGA,-0.162
16,CGTGTCCC,-0.0774
17,ATTATACC,0.362
18,GTCGGTCA,0.259
19,ATCGCCGG,0.368
20,GAACGTTC,-0.114
21,AACCCCGG,0.453
22,AGCCCCGC,0.421
23,GGGGTGTA,0.178
24,CGACGATC,-0.058
25,AGGCCCGC,0.36

row,Sequence,PBM E-score
1,ACCGGGCC,0.306
2,GCCCCGCC,0.403
3,CGCCTGTC,-0.0556
4,GCCCAAAC,-0.0152
5,ACTGTGCT,-0.241
6,TACCGCTA,0.306
7,ACCGCCGG,0.414
8,CAAACCCG,0.216
9,GCACCGGA,0.338
10,TCCCACAA,0.0012
11,TAGAAAAA,-0.116
12,AACTCCGC,0.438
13,CAAGTCCC,0.00375
14,ACTCCATG,-0.0336
15,GCAGACGC,-0.0745
16,CGTGATAC,-0.0683
17,AACCGCTC,0.119
18,CAGCACTG,-0.172
19,ATTGGAGC,-0.193
20,AATTCCGA,0.265
21,CACGACGG,0.168
22,CCCTCTCA,-0.284
23,AGCGGTTA,0.122
24,AGCGGTGG,0.346
25,CATAGAAG,-0.126

row,Sequence,PBM E-score
1,AACCCCCT,-0.247
2,AATGGTGA,-0.231
3,ATCGGCAC,0.339
4,AAGTCCCG,0.385
5,AACGAGGC,-0.168
6,ACCCCGTA,0.301
7,AAACGCCA,-0.046
8,AACATGGT,-0.217
9,ACCCATCG,0.1
10,ACCACCGG,0.406
11,AGACCCGC,0.36
12,CACATCCG,0.0898
13,ACTGTATG,-0.0542
14,AATACCCT,-0.00882
15,AGACCGGC,0.313
16,AAGAGTGC,-0.0116
17,AATACCGG,0.417
18,AATTGGCG,0.063
19,CGGCCCGC,0.188
20,GTGCACCA,-0.17
21,ATAACGCG,0.0524
22,AGTCGGTG,0.385
23,AGCTTTAG,-0.226
24,ACTGCCGC,0.311
25,GGTCCGGA,0.391

row,Sequence,PBM E-score
1,GCGCGGAC,0.292
2,AAAGGCCC,0.274
3,AGCCCGCG,0.334
4,ATACATGG,-0.155
5,CCCCCGGG,0.237
6,AGAGACGG,0.0766
7,GCGATTCA,0.00506
8,ACGGTTCG,0.0226
9,CCTTTGCG,0.03
10,GAATCGAA,-0.175
11,CCGCTACG,0.355
12,AGCGGTGA,0.387
13,AAGTCCGC,0.46
14,GAACAGCC,-0.134
15,GAGTCCCC,-0.12
16,AATCACCG,0.441
17,CGACGGAG,0.339
18,AATTTTAT,0.292
19,GGGAATAC,0.302
20,ACGGCACA,0.0761
21,CGGTCCGC,0.298
22,CGGTGTAA,0.438
23,AGCGGTTC,0.0808
24,AAGACCTT,-0.073
25,GAGCGGGA,0.249

row,Sequence,PBM E-score
1,GCCCGCCA,0.284
2,GGCCGCTA,0.299
3,TACGCAGA,-0.163
4,CATCTCCG,0.276
5,GCAGAGTA,-0.202
6,AACGGTGT,0.425
7,CCGACAGC,0.341
8,AGGCGATC,-0.302
9,CACCGAAG,0.253
10,CACACCAC,-0.199
11,TCAAGTCA,-0.175
12,AGAACTTA,-0.169
13,CGGGCTTC,0.293
14,ACCCCCGC,0.398
15,CGTCGGGC,0.361
16,ATAATCCC,0.389
17,CCTGATAA,-0.0146
18,AACGTCCC,-0.0635
19,GACCGAAC,0.145
20,AATGTGCA,-0.241
21,CGGTCATA,0.448
22,CGCACCGA,0.272
23,CGCATTTC,-0.0467
24,AATCCCCG,0.452
25,CGTCGGAC,0.38

row,Sequence,PBM E-score
1,AATTACCG,0.395
2,ATCGGCGC,0.291
3,ATGCTCCC,-0.0728
4,AATCTCCC,-0.0498
5,GGCGGACC,0.412
6,CGTCGGAA,0.24
7,ACTCAAGG,-0.223
8,TGACGCAA,-0.174
9,CGGGCTTA,0.473
10,TCCCGACA,0.291
11,CTATAATC,0.019
12,AGCGGCGA,0.317
13,TACCGGTA,0.36
14,CATACCGA,0.279
15,AGTCCGGC,0.38
16,ATATATCA,0.0402
17,CGCCGGCG,0.428
18,CCCTGGCG,0.114
19,AAAGCCCC,0.246
20,TCTGTGCA,-0.195
21,TGAGTTAA,-0.155
22,ATATCCCC,0.395
23,CCGCCCCC,0.335
24,TACAGATA,0.048
25,CAGCACCG,0.313

row,Sequence,PBM E-score
1,TGTGATAA,-0.171
2,ACGCTTTC,-0.205
3,GATATAGA,-0.162
4,GATACTCC,0.146
5,AGGAATAT,-0.0199
6,AGGTGTTG,-0.0336
7,CTCGGACA,0.233
8,AACCCCAA,-0.0237
9,AGCCGCCT,0.0174
10,ACCCCCGT,0.365
11,AAACCGGT,0.304
12,CCCGACGC,0.388
13,AGGGGCGG,0.36
14,AGTCGGTC,0.259
15,AAGCGGAT,0.297
16,CCCGACCG,0.355
17,ATACCGTC,0.357
18,CGGGGGTA,0.451
19,CGAATTGA,-0.12
20,CGGTCGTC,0.0319
